Where “and” joins values, the source holds several entries; their conditions need not be identical. Equal entries are not always repeated. The whole screen tested about 5,500 compounds, of which about 2,000 (36%) were called active. About 18% were inconclusive and are not listed. Rule as the data show it: active = normalized growth mostly below about 0.91 (no sharp cut-off); inconclusive = no clear call, values can overlap the other calls; inactive = mostly above about 0.92. The list shows a part of the results.
Assay: chemical genetic growth profiling, strain panel (AID 1159580);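 also: tested at 20 µM; growth read once vehicle control cultures reached saturation at 30 °C; 1 = growth at the plate median or of vehicle wells; lower values mean less growth of the strain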
Conditions: S. cerevisiae deletion strains, growth OD

Measured: normalized growth

c1ccc2c(c1)[nH]c1cnccc12
inactive: locus YAL021C, strain ccr4, active compounds read low 1.01 | locus YAL026C, strain drs2, active compounds read low 1.01 | locus YAL030W, strain snc1, active compounds read low 0.999 | locus YBL061C, strain skt5, active compounds read low 0.991 | locus YBR009C, strain hhf1, active compounds read low 1 | locus YBR021W, strain FUR4, active compounds read low 1.05 | locus YBR023C, strain chs3, active compounds read low 0.993 | locus YBR171W, strain sec66, active compounds read low 0.99 | locus YBR229C, strain ROT2, active compounds read low 1.01 | locus YBR231C, strain swc5, active compounds read low 0.999 | locus YBR279W, strain paf1, active compounds read low 1 | locus YCL011C, strain gbp2, active compounds read low 0.998 | locus YCL016C, strain dcc1, active compounds read low 0.999 | locus YCL029C, strain bik1, active compounds read low 0.975 | locus YCL061C, strain MRC1, active compounds read low 0.997 | locus YCL069W, strain vba3, active compounds read low 1 | locus YCR088W, strain abp1, active compounds read low 1 | locus YDL005C, strain med2, active compounds read low 0.989 | locus YDL035C, strain GPR1, active compounds read low 0.991 | locus YDL040C, strain nat1, active compounds read low 0.995 | locus YDL074C, strain BRE1, active compounds read low 0.977 | locus YDL101C, strain DUN1, active compounds read low 0.986 | locus YDL134C, strain PPH21, active compounds read low 1.08 | locus YDL185W, strain tfp1, active compounds read low 0.954 | locus YDL192W, strain arf1, active compounds read low 0.979 | locus YDR001C, strain nth1, active compounds read low 1 | locus YDR069C, strain doa4, active compounds read low 0.977 | locus YDR101C, strain arx1, active compounds read low 0.961 | locus YDR137W, strain rgp1, active compounds read low 0.958 | locus YDR159W, strain sac3, active compounds read low 1.01 | locus YDR162C, strain NBP2, active compounds read low 1.01 | locus YDR195W, strain ref2 0.995 | locus YDR297W, strain sur2, active compounds read low 0.999 | locus YDR318W, strain mcm21, active compounds read low 1.01 | locus YDR334W, strain swr1, active compounds read low 0.998 | locus YDR335W, strain msn5, active compounds read low 0.999 | locus YDR388W, active compounds read low 0.996 | locus YDR392W, strain spt3, active compounds read low 0.967 | locus YDR502C, strain sam2, active compounds read low 0.994 | locus YEL003W, strain gim4, active compounds read low 1 | locus YEL037C, strain rad23, active compounds read low 1.03 | locus YEL061C, strain CIN8 (second series), active compounds read low 1.01 | locus YEL061C, strain CIN8, active compounds read low 0.99 | locus YER015W, strain faa2, active compounds read low 0.982 | locus YER016W, strain bim1, active compounds read low 0.992 | locus YER110C, active compounds read low 0.964 | locus YER111C, strain swi4, active compounds read low 0.984 | locus YER155C, strain BEM2 (second series), active compounds read low 0.965 | locus YER155C, strain BEM2, active compounds read low 1 | locus YER167W, strain BCK2, active compounds read low 1.02 | locus YFR010W, strain ubp6, active compounds read low 1 | locus YGL078C, strain dbp3, active compounds read low 0.981 | locus YGL086W, strain mad1, active compounds read low 0.948 | locus YGL167C, strain pmr1, active compounds read low 0.998 | locus YGL173C, strain kem1, active compounds read low 0.997 | locus YGL227W, strain vid30, active compounds read low 0.999 | locus YGL240W, strain doc1, active compounds read low 0.991 | locus YGL248W, strain PDE1, active compounds read low 1.01 | locus YGL253W, strain hxk2, active compounds read low 1.01 | locus YGR135W, strain pre9, active compounds read low 1 | locus YGR229C, strain SMI1, active compounds read low 1.02 | locus YGR252W, strain gcn5, active compounds read low 1.19 | locus YHR013C, strain ard1, active compounds read low 1.02 | locus YHR027C, strain rpn1, active compounds read low 0.993 | locus YHR030C, strain SLT2, active compounds read low 1 and 1.03 | locus YHR079C, strain IRE1 (second series), active compounds read low 0.984 | locus YHR079C, strain IRE1, active compounds read low 1.03 | locus YHR094C, strain hxt1, active compounds read low 0.994 | locus YHR129C, strain ARP1, active compounds read low 1 | locus YHR142W, strain chs7, active compounds read low 1.01 | locus YHR200W, strain rpn10, active compounds read low 0.98 | locus YIL066C, strain RNR3, active compounds read low 1.01 | locus YIL073C, strain SPO22, active compounds read low 0.995 | locus YIL125W, strain kgd1, active compounds read low 0.992 | locus YIR030C, strain dcg1, active compounds read low 0.991 | locus YJL092W, strain hpr5, active compounds read low 0.995 | locus YJL095W, strain BCK1 (second series), active compounds read low 0.999 | locus YJL095W, strain BCK1, active compounds read low 1 and 1.01 | locus YJL115W, strain asf1, active compounds read low 0.996 | locus YJL129C, strain trk1, active compounds read low 1.01 | locus YJL134W, strain LCB3, active compounds read low 1 | locus YJL154C, strain vps35, active compounds read low 1 | locus YJL164C, strain tpk1, active compounds read low 1.01 | locus YJL166W, strain qcr8, active compounds read low 1 | locus YJL168C, strain set2, active compounds read low 0.979 | locus YJL187C, strain SWE1 (second series), active compounds read low 0.986 | locus YJL187C, strain SWE1, active compounds read low 0.995 | locus YJR043C, strain POL32, active compounds read low 1.04
